Bioassay records: PubChem, The Scripps Research Institute Molecular Screening Center
PAD4 FP inh – blocks human protein arginine deiminase 4; Q9UM07; recombinant PAD4, RCA probe fluorescence polarization; actives 0.41% (n = 330,000); inhibition, % at 6.36 µM; AID 485272;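 active = percent inhibition above a cutoff equal to the mean of all tested compounds plus 3 SD, cut at about 15% in these data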;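 note: 0% = PAD4 with RCA probe and DMSO and 100% = probe without PAD4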
Fam108B inh – Fam108B inhibition, counter-screen for RBBP9 inhibitors. actives 0.33% (n = 300,000). recombinant Fam108B, FP-Rh probe fluorescence polarization. AID 1947. inhibition, % at 9.51 µM;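 active = inhibition above the screen mean inhibition plus 3 SD, computed separately per campaign, cut at about 18% in these data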;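 note: inhibitors lower polarization as less probe binds the enzyme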
PME-1 primary – PME-1 (human) inhibition; actives 0.53% (n = 320,000); inhibition, % at 5.9 µM; AID 2130; Q9Y570; recombinant PME-1, FP-Rh probe fluorescence polarization;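 active = inhibition above the campaign mean of all compounds plus 3 SD, cut at about 26% in these data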;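 note: competitive labeling of PME-1 active site by serine hydrolase directed probe; 0% = PME-1 with DMSO and 100% = wells lacking PME-1 enzyme; inhibitors block probe labeling so polarization falls and inhibition rises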
GSTO1 counter – blocks human GSTO1 in RBBP9 counter-screen. recombinant GSTO1, activity-based probe fluorescence polarization. P78417. inhibition, % at 5.96 µM. actives 1.1% (n = 300,000);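 active = inhibition above the campaign mean inhibition plus 3 SD, cut at about 35% in these data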;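 note: 0% = GSTO1-1 with DMSO and 100% = wells lacking GSTO1-1 enzyme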
Target sequence (P78417 whole entry, looked up): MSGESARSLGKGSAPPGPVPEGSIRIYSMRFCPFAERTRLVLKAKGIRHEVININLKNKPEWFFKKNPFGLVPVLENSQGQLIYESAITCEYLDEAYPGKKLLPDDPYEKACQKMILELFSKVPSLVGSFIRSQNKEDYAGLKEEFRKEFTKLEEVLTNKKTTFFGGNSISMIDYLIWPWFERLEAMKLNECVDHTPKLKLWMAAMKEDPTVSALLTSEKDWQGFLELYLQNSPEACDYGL
LYPLA2 counter – LYPLA2 (human) inhibition in PME1 counter-screen; O95372; recombinant LYPLA2, FP-Rh probe fluorescence polarization; inhibition, % at 5.9 µM; actives 0.38% (n = 320,000); AID 2177;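 active = inhibition above the screen-wide mean plus 3 SD, limit set per campaign, cut at about 26% in these data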;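 note: 0% = LYPLA2 with DMSO and 100% = wells lacking LYPLA2 enzyme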
Target sequence (O95372 whole entry, looked up): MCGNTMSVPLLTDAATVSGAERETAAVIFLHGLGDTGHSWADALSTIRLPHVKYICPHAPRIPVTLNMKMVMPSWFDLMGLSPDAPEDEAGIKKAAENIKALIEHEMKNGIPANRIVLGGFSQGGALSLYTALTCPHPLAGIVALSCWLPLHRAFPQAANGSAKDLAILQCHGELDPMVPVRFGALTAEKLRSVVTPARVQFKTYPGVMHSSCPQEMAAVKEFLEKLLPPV
LYPLA1 counter – LYPLA1 (human) inhibition in PME1 counter-screen. recombinant LYPLA1, FP-Rh probe fluorescence polarization. inhibition, % at 5.9 µM. actives 0.16% (n = 320,000). AID 2174;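 active = inhibition above the mean of all tested compounds plus 3 SD, set per campaign, cut at about 14% in these data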;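 note: inhibitors block serine hydrolase probe labeling of LYPLA1 so polarization falls; 0% = enzyme with DMSO and 100% = wells lacking LYPLA1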
Target sequence (O75608 whole entry, looked up): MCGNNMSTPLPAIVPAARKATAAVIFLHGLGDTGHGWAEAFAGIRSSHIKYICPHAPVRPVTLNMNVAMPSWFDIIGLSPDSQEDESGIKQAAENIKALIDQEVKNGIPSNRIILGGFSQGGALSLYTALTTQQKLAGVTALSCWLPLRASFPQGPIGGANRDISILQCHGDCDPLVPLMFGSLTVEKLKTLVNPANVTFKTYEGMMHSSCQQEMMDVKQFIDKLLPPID
PAD4 FP conf – confirmation of human PAD4 inhibitors; shares compounds with PAD4 FP inh; recombinant PAD4, RCA probe fluorescence polarization; inhibition, % at 6.36 µM; actives 28% (n = 1,200); AID 488796;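 active = mean inhibition across replicates above the hit cutoff set by the earlier primary screen, cut at about 15% in these data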;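 note: inhibitors block active-site labeling by the probe so polarization falls; 0% = PAD4 with probe and DMSO and 100% = probe without PAD4 enzyme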
An asterisk follows results filed as active; nt = no result shown. An excerpt weighted towards active compounds, which were near 1.8% of everything screened.

SMILES	PAD4 FP inh	Fam108B inh	PME-1 primary	GSTO1 counter	LYPLA2 counter	LYPLA1 counter	PAD4 FP conf
COC(=O)c1ccccc1NC(=O)CN1C(=O)C2CCCN2c2ncc(Cl)cc21 (stereo not given)	-6.9	-6.8	-18.5	-19.3	-26.9	-11.6	nt
O=C(Nc1ccc(-c2csc(Nc3ccccc3)n2)cc1)c1cccc(C(F)(F)F)c1	-1.3	4.0	7.8	-7.9	-7.7	-16.7	nt
CCCCn1[nH]c(-c2ccccc2)cc1=O	44.5*	1.6	-11.5	57.3*	5.4	0.1	-5.1
CCOc1ccc2[nH]c(SCC(=O)OC)c([N+](=O)[O-])c2c1	34.7*	-1.1	2.1	8.2	-4.1	-0.9	38.1*
Cc1ccc(C(=O)N/C(=C\c2ccc(-c3ccccc3[N+](=O)[O-])o2)C(=O)NCCN(C)C)cc1	-12.7	6.8	7.8	25.4	0.6	-1.0	nt
O=C(O)CN1C(=O)/C(=C\c2ccccc2OCc2ccc(Cl)cc2)SC1=S	22.4*	3.0	-3.2	4.0	10.8	0.0	1.8
CCOC(=O)CC(=O)Nc1c(C)cc(C)cc1C	0.0	1.7	3.8	-4.5	5.9	2.3	nt
COc1ccc(CCn2c(Br)nc3c2c(=O)[nH]c(=O)n3C)cc1	-12.9	-3.0	-7.1	7.8	-5.9	-6.1	nt
COc1ccc(Oc2ccc(C(F)(F)F)cc2NC(=O)c2ccc(F)cc2)cc1	-5.2	-8.4	-5.4	-6.0	-7.3	-4.3	nt
CC(C)C(C(=O)NC1CCCC1)N(CC1CCCO1)C(=O)CNS(=O)(=O)c1ccccc1 (stereo not given)	26.5*	-1.3	-4.2	-4.5	5.0	5.3	-2.7
O=C(Oc1cccc(-c2cnc3ccccc3n2)c1)c1ccco1	24.3*	-3.4	-2.1	13.5	-3.3	-1.9	19.2*
Cc1ccc(-c2nc(CN3CCN(C(=O)C4CCCO4)CC3)cs2)cc1 (stereo not given)	2.4	-3.2	-5.3	0.6	-2.6	-0.4	nt
Cc1nnc(N/N=C/c2c(Cl)cccc2Cl)n1N	33.3*	1.9	-2.3	7.6	0.4	-2.5	7.5
Cc1ccc2c(c1)-c1c(ssc1=S)C(C)(C)N2C(=O)CSc1nncn1C	17.1*	1.1	7.2	-11.8	8.3	-1.7	21.9*
O=C(COC(=O)C1CC(=O)N(CCc2ccccc2)C1)c1ccc[nH]1 (stereo not given)	-2.0	nt	-1.2	nt	4.3	2.4	nt
COc1ccc(NC(=O)CCCNC(=O)Cn2cnc3sc4c(c3c2=O)CCCC4)c(OC)c1	35.1*	1.3	-2.8	-2.5	-2.1	-1.9	3.7
COCCn1c(=S)[nH]c2cc(OC)c(OC)cc2c1=O	42.8*	-2.8	-3.4	-0.9	-1.3	-1.8	-2.6
COc1ccc(C2C(C#N)=C(N)N(N(C)C)C3=C2C(=O)CCC3)cc1 (stereo not given)	89.5*	1.7	3.1	3.1	-4.0	-5.6	2.8
CC(=O)SCC(=O)N=c1sc2cc(F)ccc2n1C	19.5*	-0.9	4.6	-14.3	-6.3	0.5	19.1*
O=C(O)c1cc(N/N=C/c2ccc3c(c2)OCO3)ccc1Cl	-1.6	-1.6	8.5	2.2	3.5	2.5	nt
Cc1ccc(C(C[N+](=O)[O-])c2c(C)[nH]n(-c3ccccc3)c2=O)cc1 (stereo not given)	16.7*	5.0	2.3	75.6*	-3.9	-3.1	-4.2
O=C1CCC/C1=C/Nc1ccc(Cl)cc1	1.4	-1.2	-1.1	2.2	0.7	0.3	nt
CC(=C/c1ccco1)/C=N/N1CCN(c2ccccc2)CC1	20.2*	0.1	0.2	1.0	5.2	3.6	-7.3
O=C(O)CSCC(=O)Nc1ccc(-c2nc3ccccc3s2)cc1	30.4*	-0.9	-5.0	-27.8	-4.6	-2.5	31.4*
Cc1ccc(C(=O)Nn2cnc3ccccc3c2=O)cc1C	-0.1	-0.7	-4.9	-0.6	10.4	2.8	nt
SMILES	PAD4 FP inh	Fam108B inh	PME-1 primary	GSTO1 counter	LYPLA2 counter	LYPLA1 counter	PAD4 FP conf
CCOCCCNS(=O)(=O)c1ccccc1	1.0	0.7	-0.5	5.7	2.9	-0.1	nt
O=C(O)c1ccccc1Sc1ncnc2sc3c(c12)CCC3	1.9	0.2	-6.8	7.7	-7.8	-3.1	nt
O=S(=O)(CCSc1nc2ccccc2s1)c1nc2ccccc2s1	49.5*	-0.1	3.6	-6.8	-4.2	-2.9	40.9*
Cc1ccc(NC(=O)CSCC(=O)NCc2cccc(C(F)(F)F)c2)cc1	-3.6	4.2	-16.7	15.9	-0.8	-4.5	nt
Cc1cccc2c1N(C(=O)c1ccco1)C(C)(C)c1ssc(=S)c1-2	15.3*	1.4	5.1	-4.6	-1.6	0.4	14.5
COc1ccc(/C=C/C(=O)N(C)C2CCS(=O)(=O)C2)cc1OC (stereo not given)	15.4*	-1.8	-6.2	-3.4	3.5	-3.7	-5.1
O=C(Nc1ccc(Cl)cc1)Nc1ccccc1Sc1ncc([N+](=O)[O-])s1	21.9*	4.6	9.5	-20.0	3.1	-4.5	14.2
CCCCOc1ccccc1NC(=O)CC1Nc2ccccc2NC1=O (stereo not given)	23.5*	-7.8	11.0	-10.9	-2.7	-6.1	-3.6
COc1ccccc1C(=O)Nc1nc(-c2ccc(S(=O)(=O)N3CCOCC3)cc2)cs1	39.8*	-19.2	-28.9	-31.9	-28.3	-14.0	41.0*
Cc1cc(C)c2c(c1)-c1c(ssc1=S)C(C)(C)N2C(=O)CSc1nncn1C	33.8*	-0.9	0.7	-6.5	0.1	3.4	31.6*
CCN(CCNC(=O)C1CCN(c2nnc(-n3cccc3)s2)CC1)c1ccccc1	2.0	-0.8	-1.3	0.3	4.5	-0.8	nt
Cc1cc(=O)n(C2CCS(=O)(=O)C2)[nH]1 (stereo not given)	80.2*	3.2	-3.1	74.3*	-3.6	-1.5	3.2
CCc1ccccc1NS(=O)(=O)c1ccc2c(c1)C(C)(C)C(=O)N2C	-1.6	6.4	4.8	8.8	-7.7	1.4	nt
O=C1N[C@@H](Cc2cn(S(=O)(=O)c3c(F)c(F)c(F)c(F)c3F)c3ccccc23)C(=O)N[C@H]1Cc1ccccc1	5.3	-10.4	-10.1	-8.6	-7.0	-3.9	nt
CCOC(=O)[C@@H]1[C@H]2COc3ccccc3[C@H]2N2C(=O)N(c3ccc(OC)cc3)C(=O)[C@]12C	1.9	-1.8	4.9	0.9	-0.2	-1.4	nt
COc1ccc(NC(=O)c2cccnc2)cc1	-0.3	-3.9	0.3	3.6	-4.7	-3.2	nt
O=C1O/C(=C/c2ccccc2)c2ccccc21	-5.3	0.7	-7.3	4.4	4.9	-2.2	nt
COc1ccc(S(=O)(=O)N2CCCCC2)cc1NC(=O)CCOc1cc(C)ccc1C	0.6	nt	16.3	nt	-4.8	-3.6	nt
Cc1nnc(SCC(=O)c2ccc(Cl)cc2)n(N)c1=O	25.8*	2.4	-6.4	2.8	-4.3	-0.6	2.9
Cc1ccc(CS(=O)(=O)c2ncc(Cl)c(C(=O)Nc3nnc(C(C)C)s3)n2)cc1	94.7*	3.0	-2.0	-7.8	11.8	0.1	2.1
CCCc1[nH]n(-c2ccc(F)cc2)c(=O)c1C=Nc1ccc(C)cc1	-4.1	1.7	3.3	6.6	-3.0	-5.9	nt
COc1ccc(NC(=O)C2CSC(C)(C)N2C=O)cc1 (stereo not given)	2.2	1.0	-1.6	5.4	-4.8	-1.2	nt
C=CCOc1ccc(/C=C/C(=O)OCC(=O)N(C)CC(=O)Nc2ccccc2Cl)cc1	-4.1	-2.1	1.3	4.4	5.8	-1.1	nt
